Laboratory results from PubChem BioAssay AID1254 (The Scripps Research Institute Molecular Screening Center, 2008).
The campaign covered roughly 1,200 compounds. About 250 (21%) were called active. Not all results are given here. Values without a mark were called inactive. Cut-off read from the data, not from the text of the source: active = inhibition above about 20%; inactive = the rest.

The compounds below were run against Neuropeptide Y receptor type 1 (Homo sapiens) (UniProt P25929) (assay: NPY-Y1 receptor antagonists, retest of hits, confirmation, HEK293-CNG cells, membrane potential fluorescence, triplicate (AID 1254;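 note: 0% = vehicle with agonist plus stimulus and 100% = stimulus alone without agonist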)). Conditions: cAMP, at 3.6 µM, stronger effect = higher value, NPY challenge against isoproterenol-raised cAMP.
Sequence of Neuropeptide Y receptor type 1 (Homo sapiens) (P25929 whole entry, looked up): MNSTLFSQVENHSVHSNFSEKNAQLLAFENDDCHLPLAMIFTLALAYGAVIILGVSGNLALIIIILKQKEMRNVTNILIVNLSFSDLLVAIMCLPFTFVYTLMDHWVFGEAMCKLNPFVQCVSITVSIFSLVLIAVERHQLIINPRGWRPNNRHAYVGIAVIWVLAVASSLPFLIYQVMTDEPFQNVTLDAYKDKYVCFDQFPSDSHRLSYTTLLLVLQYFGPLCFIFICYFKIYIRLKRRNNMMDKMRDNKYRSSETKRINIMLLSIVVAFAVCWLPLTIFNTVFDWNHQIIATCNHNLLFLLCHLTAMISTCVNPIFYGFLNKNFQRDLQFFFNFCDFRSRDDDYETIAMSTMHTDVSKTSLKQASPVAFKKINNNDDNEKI

Structure (SMILES)	inhibition
COC(=O)C1=C(Nc2ccc(C)cc2)C=C(C)C(C(=O)OC)C1c1ccc(F)cc1 (stereo not drawn)	19%
CCc1ccc(CNC(=O)C2CCCN(c3nc4ccccc4o3)C2)cc1 (stereo not drawn)	13.2%
COC(=O)c1ccc(C(NC(=O)OCc2ccccc2)/C(C)=C/[C@@H](C)C(=O)NCc2ccc(OC)c(OC)c2)cc1 (stereo partly drawn)	15.9%
CCS(=O)(=O)n1nc(-c2ccccc2)nc1SCc1ccccc1	13.5%
CCC(=O)c1c[nH]c(C(=O)NCC2CCCO2)c1 (stereo not drawn)	0.28%
CCN1CCN(CCNC(=O)c2ccc(/C=C3/Sc4ccccc4N(Cc4cccc(C)c4)C3=O)cc2)CC1	14.5%
CCCCn1nc(C(=O)N2CCc3ccccc32)c2ccccc2c1=O	3.55%
Fc1ccc(-c2nnc(CSc3nnc(-c4ccc5c(c4)OCO5)o3)o2)cc1	10.1%
COc1ccc(CCN(C(=O)COc2ccccc2)c2nc(-c3ccccc3)cs2)cc1OC	13.1%
COc1ccc(C(c2nnnn2C2CCCCC2)N2CCN(c3ccccc3F)CC2)cc1 (stereo not drawn)	15%
NC(N)=N/N=C/c1ccc(OCc2ccc(Cl)cc2Cl)cc1	11.7%
CC(=O)OC(C)C[N+](C)(C)C (stereo not drawn)	15.3%
Cc1ccc(Cn2c(NC(=O)c3ccco3)nc3ccccc32)cc1	17.4%
c1ccc(-c2ccccc2OCCN2CCCCC2)cc1	4.72%
Cc1ccccc1Nc1scc(-c2ccc(Br)cc2)[n+]1-c1ccccc1C	18.4%
CCCSc1nc(NCc2ccco2)c2c3c(sc2n1)COC(C)(CC)C3 (stereo not drawn)	10.4%
CCOC(=O)N1CCN(S(=O)(=O)c2ccc(C(=O)Nc3ccc(F)cc3F)cc2)CC1	2.56%
O=C(Cc1cccs1)N(CC1CCCO1)C1(C(=O)NC2CCCCC2)CCCCC1 (stereo not drawn)	9.42%
O=S(=O)(O)c1nc2ccccc2n1Cc1ccc(Cl)cc1	5.94%
CCOC1CCCCC1NS(=O)(=O)c1ccc(Cl)cc1 (stereo not drawn)	-0.15%
Cc1ccc(N2C(=O)C3N=NN(CC(=O)N4N=C(c5cccc6ccccc56)CC4c4ccccc4)C3C2=O)cc1 (stereo not drawn)	0.57%
CS(=O)(=O)N1CCCC(C(=O)N2CCOCC2)C1 (stereo not drawn)	-0.5%
CN(C)CCCCCN(C)Cc1cc2ccccc2o1	9.51%

Structure (SMILES)	inhibition
CCCC(=O)Nc1nc2ccc(NC(=O)c3c(F)c(F)c(OC)c(F)c3F)cc2s1	6.69%
CC1CN(CCCOc2ccccc2-c2ccccc2)CC(C)O1 (stereo not drawn)	2.5%
Clc1ccccc1-c1cc(COc2ccc3ccccc3c2)no1	13.6%
COc1ccc(C(=O)CSc2nnc(COc3ccccc3)n2Cc2ccco2)cc1	5.39%
COc1ccc(-c2[nH]nc(-c3ccccc3)c2-c2nc3ccccc3[nH]2)cc1	13.6%
CCOC(=O)c1nn(-c2cccc(C)c2)cc1C(=O)c1ccccc1	5.58%
CCOC(=O)CSc1nc2c(sc(=S)n2CCc2ccccc2)c(=O)n1Cc1ccco1	18.3%
O=C(/C=C/c1ccco1)Nc1cccc(-c2nc3ccccc3[nH]2)c1	2.58%
COC(=O)c1ccc(COC(=O)c2c(C)nn(Cc3ccccc3Cl)c2Cl)o1	7.48%
O=C(CN1CCN(c2ncc(C(F)(F)F)cc2Cl)CC1)Nc1ccc2c(c1)OCO2	12.4%
O=C(CSc1nc2cc3c(cc2c(=O)n1CCC1=CCCCC1)OCO3)NCc1ccco1	4.77%
OCC1(CCc2ccccc2)CCN(Cc2ccc3nsnc3c2)CC1	9.69%
O=C1c2cccnc2C(Nc2ccc(S(=O)(=O)N3CCCCCC3)cc2)N1Cc1ccccc1 (stereo not drawn)	0.2%
CC(Oc1ccc2ccccc2c1)C(=O)NNC(=S)NC(=O)c1ccco1 (stereo not drawn)	10.5%
CCCCCCC(=O)Nc1nc(C)c(-c2csc(Nc3cccc(OC)c3)n2)s1	17.8%
OC(COCCC12CC3CC(CC(C3)C1)C2)CN1CCCCC1 (stereo not drawn)	3.08%
COc1ccccc1C1C2=C(COC2=O)Nc2cc3c(cc21)OCO3 (stereo not drawn)	2.86%
CC(C)Cn1cnc2c1c(=O)n(CC(O)c1ccccc1)c(=O)n2CC(C)C (stereo not drawn)	-1.75%
Cc1ccc2nc(-c3ccccn3)cc(C(=O)Nc3ccc4c(c3)OCO4)c2c1	27% (active)
CCCCCCCCn1c2c(c(=N)c3c1CCC3)CCCC2	64.7% (active)
CC(=O)N1CC(C)c2scc(C)[n+]2-c2ccccc21 (stereo not drawn)	-0.57%
CCCOc1ccc2c3c(c(=O)oc2c1OCCC)CCC3	5.13%
COc1ccc(C2Nc3ccccc3C(=O)N2Cc2ccccc2)cc1Cn1nnc2ccccc21 (stereo not drawn)	11.8%

Structure (SMILES)	inhibition
CC(C)(C)NCc1cc(Br)ccc1OC1CCCC1	21.6% (active)
COc1ccccc1N1CCN(C(=O)CN(Cc2ccc(Cl)cc2)S(C)(=O)=O)CC1	11.6%
Cc1ccc(C(=O)N/C(=C/c2ccc(-c3cccc([N+](=O)[O-])c3)o2)C(=O)NCCCN(C)C)cc1	9.75%
O=C(NCCCN1CCOCC1)c1cnn2c(-c3ccccc3)cc(-c3ccccc3)nc12	25% (active)
Cc1nc(-c2ccccc2)sc1C(=O)/C=C/c1ccccc1	7.83%
C/C(=N\NC(=S)NCc1ccccc1)c1ccc(Cl)cc1	4.98%
COc1cccc(CNCCc2c[nH]c3ccccc23)c1OCc1ccccc1F	9.73%
O=C(CSc1nnnn1C1CCCC1)Nc1ccc2c(c1)OCCO2	10.8%
Cc1ccc(/C=N/NC(=O)COc2ccccc2-c2ccccc2)cc1	11.6%
Cc1ccc(SCCC(=O)OCC(=O)Nc2ncc(Cl)cc2Cl)cc1	5.19%
Cc1cc(C(C)(C)C)oc1C(=O)N(CC(=O)NC1CCCC1)Cc1ccc(Cl)cc1	25.8% (active)
CCCOC(=O)c1[nH]c2c(c1C)C(=O)CC(c1cccs1)C2 (stereo not drawn)	7.07%
c1ccc2c(NC3C4CC5CC(C4)CC3C5)nc(N3CCOCC3)nc2c1 (stereo not drawn)	25.2% (active)
O=C(c1cc(-c2ccc(O)cc2)on1)N1CCCc2ccccc21	2.54%
Oc1ccc(-c2[nH]ncc2-c2nc3ccccc3s2)c(O)c1	53% (active)
O=C(NCCc1ccc2c(c1)OCCO2)c1cc2ccccc2o1	13.2%
CC(Nc1nc(N2CCN(CCO)CC2)nc2ccccc12)c1ccccc1 (stereo not drawn)	4.06%
CCCCc1c(O)nc2n(c1=O)CCS2	1.41%
Cc1ccc(-c2cc(C(=O)N3CCc4ccccc4C3)no2)cc1	10.9%
Cc1cc(C)c2[nH]c(=O)c(CN(Cc3ccccc3)C(=S)NCCCN(C)C)cc2c1	15.2%
COc1cc2c(C(=O)N3CCN(C)CC3)c(CSc3ccccc3)n(C)c2cc1Br	20.6% (active)
Cc1ccc(C(=O)C[n+]2cc(-c3ccccc3)n3c2CCCCC3)cc1	22.1% (active)
